Data taken from PubChem BioAssay (EPA / NIEHS).
Where “and” joins values, the source holds several entries; their conditions need not be identical. Identical values can stand only once. Results filed as inconclusive are left out. Some structures have more than one record in an assay (separate samples or runs), and their calls can disagree. Calls of active or inactive are those of the source. The calls were made as follows, unless noted: active = hit-call score of the fitted dose curve at least 0.9, where 1 is the maximum; inactive = score below 0.9.

Experiments:
[1] = ATG_TAL_CIS: Attagene CIS-FACTORIAL HepG2 Assay for human TAL Basal Promoter (AID 2282966); details: HepG2 Attagene cis-factorial TAL promoter reporter; actives raise or lower the signal;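 also: background control endpoint measuring basal TAL promoter reporter mRNA not a specific factor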
Outline: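 Fluorescence of labelled reporter cDNA fragments, resolved by capillary electrophoresis, gave the readout. Human HepG2 liver cells carried transiently transfected cis-element reporter units and were treated for 24 hours; activity was fitted bidirectionally against DMSO.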

[2] = ATG_TGFb_CIS: Attagene CIS-FACTORIAL HepG2 Assay for human Transforming Growth Factor (TGF) (AID 2282967); details: HepG2 Attagene CIS TGFb reporter, mRNA transcription; actives raise or lower the signal
Outline: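 After a 24-hour incubation with compound, transfected HepG2 cells were lysed for RNA; reporter cDNA was amplified, fluorescently end-labeled and separated by CE. DMSO served as baseline for bidirectional fits.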

[3] = ATG_VDRE_CIS: Attagene CIS-FACTORIAL HepG2 Assay for human Vitamin D Receptor Element (VDRE) (AID 2282968); details: HepG2 VDRE cis-reporter transcription, actives raise or lower the signal
Outline: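 HepG2 cells transiently transfected with cis-element reporter units, dosed 24 h; reporter mRNA measured by RT-PCR, 6-FAM labeling, HpaI digestion and capillary electrophoresis. Activity fitted bidirectionally against DMSO baseline.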

[4] = target: Nuclear receptor subfamily 1 group I member 3 (Homo sapiens) (UniProt Q14994); assay: ATG_CAR_TRANS: Attagene TRANS-FACTORIAL HepG2 Assay for human Constitutive Androstane Receptor (CAR) (AID 2282969; active = hit-call score of the fitted dose curve at least 0.9, where 1 is the maximum;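 also: activators raise reporter mRNA above DMSO so AC50 marks induction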); details: HepG2 Attagene TRANS-FACTORIAL CAR reporter
Outline: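 HepG2 cells transiently transfected with multiplexed GAL4-UAS reporter units expressing chimeric NR-Gal4 proteins; compound exposure 24 h. Reporter mRNA measured by RT-PCR, 6-FAM labelling, HpaI digestion and capillary electrophoresis; gain-of-signal fitted against DMSO baseline.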

[5] = target: Estrogen receptor (Homo sapiens) (UniProt P03372); assay: ATG_ERa_TRANS: Attagene TRANS-FACTORIAL HepG2 Assay for human Estrogen Receptor alpha (ERa) (AID 2282970; active = hit-call score of the fitted dose curve at least 0.9, where 1 is the maximum); details: HepG2 Attagene TRANS ERa GAL4 reporter, mRNA
Outline: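 Human liver HepG2, transient transfection of multiple GAL4-UAS reporter units; TRANS format (exogenous NR-Gal4 chimera). 24 h dosing. Readout: reporter mRNA, RT-PCR, 6-FAM primer extension, HpaI digest, capillary electrophoresis. Positive direction vs DMSO.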

[6] = target: X-box-binding protein 1 (Homo sapiens) (UniProt P17861); assay: ATG_Xbp1_CIS: Attagene CIS-FACTORIAL HepG2 Assay for human X-box Binding Protein 1 (XBP1) (AID 2282972); details: HepG2 XBP1 cis-element reporter, Attagene multiplex; actives raise or lower the signal
Outline: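 HepG2, transient MRTU transfection (cis-promoter driven), 24 h compound exposure. Total RNA → oligo(dT) RT → PCR → 6-FAM labeling → HpaI cut → CE. Bidirectional fit vs DMSO.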

[7] = ATG_M_19_TRANS: Attagene TRANS-FACTORIAL HepG2 Assay for M19 Transcription Factor (Internal Marker) (AID 2282974; active = hit-call score of the fitted dose curve at least 0.9, where 1 is the maximum); details: HepG2 Attagene TRANS-FACTORIAL M19 internal marker reporter
Outline: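 Using RT-PCR and capillary electrophoresis, reporter mRNA from transiently transfected human HepG2 cells was quantified following 24 h exposure; activity was fitted in the positive direction against DMSO.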

[8] = ATG_GAL4_TRANS: Attagene TRANS-FACTORIAL HepG2 Assay for GAL4 (Internal Marker) (AID 2282976; active = hit-call score of the fitted dose curve at least 0.9, where 1 is the maximum); details: HepG2 Attagene TRANS GAL4 internal marker reporter
Outline: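 First, HepG2 cells were transfected with reporter units under GAL4-UAS control. Next, they were treated with chemical for 24 h. Finally, RNA was reverse-transcribed, PCR-amplified, FAM-labelled and resolved by capillary electrophoresis, with induction scored against DMSO.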

[9] = target: Bile acid receptor (Homo sapiens) (UniProt Q96RI1); assay: ATG_FXR_TRANS: Attagene TRANS-FACTORIAL HepG2 Assay for Farnesoid X Receptor (FXR) (AID 2282979; active = hit-call score of the fitted dose curve at least 0.9, where 1 is the maximum;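 also: hits raise reporter mRNA above DMSO so AC50 marks FXR activation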); details: HepG2 Attagene TRANS FXR-GAL4 reporter transcription
Outline: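 Transient transfection of HepG2 with multiplexed GAL4-UAS reporter units; exogenous FXR-GAL4 chimera. Dose 24 h → TriZol RNA → oligo(dT) RT → PCR, 6-FAM primer extension, HpaI cut → CE. Gain vs DMSO.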

[10] = target: Oxysterols receptor LXR-alpha (Homo sapiens) (UniProt Q13133); assay: ATG_LXRa_TRANS: Attagene TRANS-FACTORIAL HepG2 Assay for human Liver X Receptor alpha (LXRa) (AID 2282980; active = hit-call score of the fitted dose curve at least 0.9, where 1 is the maximum); details: HepG2 Attagene TRANS reporter, LXRa transactivation
Outline: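 Transfect HepG2 with GAL4-UAS multiplex reporter constructs (TRANS format, chimeric receptor-GAL4); treat 24 h; extract RNA, reverse-transcribe, PCR-amplify, FAM-label, HpaI-digest; resolve fragments by capillary electrophoresis. Upward response vs DMSO.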

[11] = target: Oxysterols receptor LXR-beta (Homo sapiens) (UniProt P55055); assay: ATG_LXRb_TRANS: Attagene TRANS-FACTORIAL HepG2 Assay for human Liver X Receptor beta (LXRb) (AID 2282981; active = hit-call score of the fitted dose curve at least 0.9, where 1 is the maximum); details: HepG2 Attagene TRANS GAL4-LXRb reporter, mRNA
Outline: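 HepG2 cells transiently transfected with multiple reporter transcription units carrying chimeric NR-Gal4 proteins acting on GAL4-UAS reporters; compound exposure 24 h. Reporter mRNA quantified by RT-PCR, 6-FAM labelling, HpaI digestion and capillary electrophoresis; gain of signal versus DMSO.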

[12] = ATG_M_32_TRANS: Attagene TRANS-FACTORIAL HepG2 Assay for M32 Transcription Factor (Internal Marker) (AID 2282984; active = hit-call score of the fitted dose curve at least 0.9, where 1 is the maximum;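 also: transcript level of a background control reporter unit measured by RT-PCR and capillary electrophoresis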); details: HepG2 Attagene TRANS M32 internal marker reporter
Outline: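 HepG2 cells transiently transfected with multiple GAL4-UAS reporter transcription units, dosed for 24 hours; reporter mRNA quantified by RT-PCR, 6-FAM primer extension, HpaI digestion and capillary electrophoresis. Gain-of-signal fitted versus DMSO baseline; internal background-control marker.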

[13] = target: Transcriptional activator Myb (Homo sapiens) (UniProt P10242); assay: ATG_Myb_CIS: Attagene CIS-FACTORIAL HepG2 Assay for human Myeloblastosis (Myb) Proto-Oncogene Transcription Factor (AID 2282986); details: HepG2 Attagene CIS-FACTORIAL Myb reporter transcription; actives raise or lower the signal
Outline: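 In this HepG2 transient-transfection format, cis-regulated reporter mRNA is quantified 24 h post-dosing by RT-PCR with capillary electrophoresis, fitted bidirectionally to DMSO baseline.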

[14] = target: Nuclear respiratory factor 1 (Homo sapiens) (UniProt Q16656); assay: ATG_NRF1_CIS: Attagene CIS-FACTORIAL HepG2 Assay for human Nuclear Respiratory Factor 1 (NRF1) Orphan Gene (AID 2282987); details: HepG2 NRF1 cis-element reporter, Attagene multiplex; actives raise or lower the signal
Outline: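 Using DMSO as baseline, gain- or loss-of-signal was fitted for reporter mRNA levels in HepG2 cells transiently transfected with cis-regulated reporter units. Samples were taken 24 h after dosing and read by RT-PCR with capillary electrophoresis.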

[15] = target: Glucocorticoid receptor (Homo sapiens) (UniProt P04150); assay: ATG_GR_TRANS: Attagene TRANS-FACTORIAL HepG2 Assay for human Glucocorticoid Receptor (GR) (AID 2282978; active = hit-call score of the fitted dose curve at least 0.9, where 1 is the maximum;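 also: activators score as hits since higher reporter transcript over DMSO is fitted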); details: HepG2 Attagene TRANS GR reporter, mRNA transcription
Outline: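 Exogenous NR-GAL4 fusion activity was assessed through induced GAL4-UAS reporter transcripts in transfected human HepG2 cells, quantified after 24 h by RT-PCR and fluorescent capillary electrophoresis with DMSO as baseline.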

[16] = target: Hepatocyte nuclear factor 4-alpha (Homo sapiens) (UniProt P41235); assay: ATG_HNF4a_TRANS: Attagene TRANS-FACTORIAL HepG2 Assay for human Hepatocyte Nuclear Factor 4 alpha (HNF4a) (AID 2282982; active = hit-call score of the fitted dose curve at least 0.9, where 1 is the maximum); details: HepG2 HNF4a transactivation reporter, mRNA readout
Outline: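 HepG2 cells transiently transfected with multiplexed GAL4-UAS reporter units responsive to chimeric NR-GAL4 proteins; compound exposure 24 h. Reporter mRNA quantified by RT-PCR, 6-FAM labelling, HpaI digestion and capillary electrophoresis; gain of signal versus DMSO baseline.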

[17] = ATG_M_06_TRANS: Attagene TRANS-FACTORIAL HepG2 Assay for M06 Transcription Factor (Internal Marker) (AID 2282983; active = hit-call score of the fitted dose curve at least 0.9, where 1 is the maximum;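 also: reporter transcript level by RT-PCR then capillary electrophoresis fluorescence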); details: HepG2 Attagene TRANS M06 internal marker reporter
Outline: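 Transfect HepG2 with MRTUs → dose compounds 24 h → isolate RNA, oligo(dT) RT → PCR with reporter primers → 6-FAM primer extension → HpaI digest → CE fragment analysis. Positive direction vs DMSO.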

Measured: AC50

X-box-binding protein 1 (Homo sapiens), sequence (P17861 whole entry, looked up): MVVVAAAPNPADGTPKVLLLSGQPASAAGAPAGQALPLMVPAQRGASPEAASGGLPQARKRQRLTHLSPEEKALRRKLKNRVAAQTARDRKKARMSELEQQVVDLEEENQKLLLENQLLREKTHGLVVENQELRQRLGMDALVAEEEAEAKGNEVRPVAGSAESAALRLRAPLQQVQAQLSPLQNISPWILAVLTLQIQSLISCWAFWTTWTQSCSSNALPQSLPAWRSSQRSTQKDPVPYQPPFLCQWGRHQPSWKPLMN
Oxysterols receptor LXR-beta (Homo sapiens), sequence (P55055 whole entry, looked up, the tested form may be a part): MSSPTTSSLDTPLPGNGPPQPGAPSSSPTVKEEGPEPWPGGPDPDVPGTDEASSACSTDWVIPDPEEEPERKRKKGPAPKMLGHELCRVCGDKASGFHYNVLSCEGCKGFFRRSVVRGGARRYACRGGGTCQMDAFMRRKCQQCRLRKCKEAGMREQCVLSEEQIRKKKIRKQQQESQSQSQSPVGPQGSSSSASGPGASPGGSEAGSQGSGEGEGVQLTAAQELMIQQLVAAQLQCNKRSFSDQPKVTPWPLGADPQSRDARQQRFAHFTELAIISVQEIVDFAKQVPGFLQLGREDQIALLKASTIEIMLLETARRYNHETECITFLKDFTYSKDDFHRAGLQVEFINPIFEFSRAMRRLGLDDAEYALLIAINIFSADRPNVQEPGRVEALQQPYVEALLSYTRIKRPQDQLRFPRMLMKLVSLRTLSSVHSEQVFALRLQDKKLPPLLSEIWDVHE
Nuclear receptor subfamily 1 group I member 3 (Homo sapiens), sequence (Q14994 whole entry, looked up, the tested form may be a part): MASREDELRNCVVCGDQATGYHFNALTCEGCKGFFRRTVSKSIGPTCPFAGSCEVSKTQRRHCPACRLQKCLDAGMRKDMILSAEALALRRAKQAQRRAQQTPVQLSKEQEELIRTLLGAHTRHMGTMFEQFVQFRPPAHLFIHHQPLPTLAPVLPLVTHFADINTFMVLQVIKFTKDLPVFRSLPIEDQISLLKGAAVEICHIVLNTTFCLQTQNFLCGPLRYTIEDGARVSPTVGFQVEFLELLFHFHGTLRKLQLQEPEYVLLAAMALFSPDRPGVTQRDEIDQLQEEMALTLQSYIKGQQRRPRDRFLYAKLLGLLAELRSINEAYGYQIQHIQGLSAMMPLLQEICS
Nuclear respiratory factor 1 (Homo sapiens), sequence (Q16656 whole entry, looked up): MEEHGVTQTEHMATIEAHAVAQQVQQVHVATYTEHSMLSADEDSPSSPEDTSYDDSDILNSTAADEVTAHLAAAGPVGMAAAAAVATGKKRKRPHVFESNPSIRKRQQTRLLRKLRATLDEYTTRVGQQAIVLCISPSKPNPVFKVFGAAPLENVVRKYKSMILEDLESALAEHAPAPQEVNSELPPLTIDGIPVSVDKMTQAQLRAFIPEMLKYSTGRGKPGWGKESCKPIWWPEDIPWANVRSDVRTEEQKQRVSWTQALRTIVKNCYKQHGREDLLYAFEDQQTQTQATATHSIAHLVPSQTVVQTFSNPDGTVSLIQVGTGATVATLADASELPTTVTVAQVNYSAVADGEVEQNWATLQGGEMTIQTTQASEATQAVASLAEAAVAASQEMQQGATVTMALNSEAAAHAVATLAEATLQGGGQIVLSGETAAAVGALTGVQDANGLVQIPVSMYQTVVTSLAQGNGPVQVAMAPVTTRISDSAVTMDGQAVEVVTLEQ
Oxysterols receptor LXR-alpha (Homo sapiens), sequence (Q13133 whole entry, looked up, the tested form may be a part): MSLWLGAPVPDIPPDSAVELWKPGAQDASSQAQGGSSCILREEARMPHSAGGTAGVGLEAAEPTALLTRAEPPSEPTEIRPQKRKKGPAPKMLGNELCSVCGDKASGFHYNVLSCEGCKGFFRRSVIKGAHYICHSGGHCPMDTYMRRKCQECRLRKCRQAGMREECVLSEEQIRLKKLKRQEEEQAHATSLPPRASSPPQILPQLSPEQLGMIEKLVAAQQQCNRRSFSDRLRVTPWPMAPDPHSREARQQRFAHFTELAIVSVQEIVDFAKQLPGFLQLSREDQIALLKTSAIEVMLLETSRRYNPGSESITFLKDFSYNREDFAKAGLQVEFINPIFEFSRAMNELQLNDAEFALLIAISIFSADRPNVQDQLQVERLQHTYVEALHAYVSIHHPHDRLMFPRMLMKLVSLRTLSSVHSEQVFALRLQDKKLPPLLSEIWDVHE
Transcriptional activator Myb (Homo sapiens), sequence (P10242 whole entry, looked up): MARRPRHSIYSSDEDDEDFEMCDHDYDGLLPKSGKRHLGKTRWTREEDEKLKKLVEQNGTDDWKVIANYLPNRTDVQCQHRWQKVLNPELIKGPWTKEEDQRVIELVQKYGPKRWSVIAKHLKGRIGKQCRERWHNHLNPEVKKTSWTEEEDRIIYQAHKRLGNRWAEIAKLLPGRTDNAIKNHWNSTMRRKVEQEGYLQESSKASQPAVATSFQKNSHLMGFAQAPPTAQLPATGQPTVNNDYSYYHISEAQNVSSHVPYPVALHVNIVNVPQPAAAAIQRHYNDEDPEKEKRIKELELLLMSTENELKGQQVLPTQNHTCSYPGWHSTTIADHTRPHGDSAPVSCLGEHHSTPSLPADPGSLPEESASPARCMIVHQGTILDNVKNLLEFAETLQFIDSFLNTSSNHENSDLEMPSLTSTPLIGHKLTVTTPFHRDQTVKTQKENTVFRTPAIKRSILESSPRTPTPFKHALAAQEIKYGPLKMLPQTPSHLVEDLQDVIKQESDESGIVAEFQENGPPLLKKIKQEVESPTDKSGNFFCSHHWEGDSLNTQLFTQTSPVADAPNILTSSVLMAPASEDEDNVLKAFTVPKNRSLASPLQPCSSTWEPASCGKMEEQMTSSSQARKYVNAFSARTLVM
Hepatocyte nuclear factor 4-alpha (Homo sapiens), sequence (P41235 whole entry, looked up, the tested form may be a part): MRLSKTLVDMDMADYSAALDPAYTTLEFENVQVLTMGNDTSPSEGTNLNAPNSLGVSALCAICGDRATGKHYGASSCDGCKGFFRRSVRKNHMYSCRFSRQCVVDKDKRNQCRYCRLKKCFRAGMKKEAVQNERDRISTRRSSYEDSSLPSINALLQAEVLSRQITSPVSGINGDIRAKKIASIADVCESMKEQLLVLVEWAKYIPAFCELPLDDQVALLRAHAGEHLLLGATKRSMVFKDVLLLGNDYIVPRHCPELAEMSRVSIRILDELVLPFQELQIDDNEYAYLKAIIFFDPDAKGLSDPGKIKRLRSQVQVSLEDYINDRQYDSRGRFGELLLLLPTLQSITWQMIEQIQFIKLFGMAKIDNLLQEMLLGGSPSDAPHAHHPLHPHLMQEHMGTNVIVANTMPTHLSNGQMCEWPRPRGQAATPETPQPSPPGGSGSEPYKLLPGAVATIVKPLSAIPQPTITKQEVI
Bile acid receptor (Homo sapiens), sequence (Q96RI1 whole entry, looked up, the tested form may be a part): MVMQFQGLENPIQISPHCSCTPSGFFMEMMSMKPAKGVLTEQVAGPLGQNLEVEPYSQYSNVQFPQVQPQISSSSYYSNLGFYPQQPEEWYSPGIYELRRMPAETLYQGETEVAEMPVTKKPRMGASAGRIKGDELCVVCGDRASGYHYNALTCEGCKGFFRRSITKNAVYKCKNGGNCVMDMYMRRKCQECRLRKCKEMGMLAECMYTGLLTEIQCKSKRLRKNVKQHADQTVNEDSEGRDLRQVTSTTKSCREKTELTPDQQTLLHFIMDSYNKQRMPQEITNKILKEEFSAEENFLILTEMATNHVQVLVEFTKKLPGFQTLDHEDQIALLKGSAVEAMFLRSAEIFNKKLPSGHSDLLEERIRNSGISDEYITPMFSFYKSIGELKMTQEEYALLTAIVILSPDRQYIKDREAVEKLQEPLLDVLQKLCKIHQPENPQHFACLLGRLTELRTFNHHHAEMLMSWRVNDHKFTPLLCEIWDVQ
Estrogen receptor (Homo sapiens), sequence (P03372 whole entry, looked up, the tested form may be a part): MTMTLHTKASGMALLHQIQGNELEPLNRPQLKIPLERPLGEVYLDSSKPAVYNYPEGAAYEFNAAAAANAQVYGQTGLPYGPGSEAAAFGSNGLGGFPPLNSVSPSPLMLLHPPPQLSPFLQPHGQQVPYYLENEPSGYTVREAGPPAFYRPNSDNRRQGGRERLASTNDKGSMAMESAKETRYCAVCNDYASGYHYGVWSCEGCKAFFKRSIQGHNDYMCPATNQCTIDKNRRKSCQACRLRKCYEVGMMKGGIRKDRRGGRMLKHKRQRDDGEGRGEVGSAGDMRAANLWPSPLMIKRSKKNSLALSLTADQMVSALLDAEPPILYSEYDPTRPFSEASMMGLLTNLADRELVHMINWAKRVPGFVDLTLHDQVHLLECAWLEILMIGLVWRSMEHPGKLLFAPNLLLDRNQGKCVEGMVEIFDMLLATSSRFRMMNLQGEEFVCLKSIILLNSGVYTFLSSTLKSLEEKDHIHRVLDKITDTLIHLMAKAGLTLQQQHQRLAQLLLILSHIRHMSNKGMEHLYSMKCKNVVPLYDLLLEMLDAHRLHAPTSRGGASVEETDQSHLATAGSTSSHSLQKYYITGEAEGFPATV
Glucocorticoid receptor (Homo sapiens), sequence (P04150 whole entry, looked up, the tested form may be a part): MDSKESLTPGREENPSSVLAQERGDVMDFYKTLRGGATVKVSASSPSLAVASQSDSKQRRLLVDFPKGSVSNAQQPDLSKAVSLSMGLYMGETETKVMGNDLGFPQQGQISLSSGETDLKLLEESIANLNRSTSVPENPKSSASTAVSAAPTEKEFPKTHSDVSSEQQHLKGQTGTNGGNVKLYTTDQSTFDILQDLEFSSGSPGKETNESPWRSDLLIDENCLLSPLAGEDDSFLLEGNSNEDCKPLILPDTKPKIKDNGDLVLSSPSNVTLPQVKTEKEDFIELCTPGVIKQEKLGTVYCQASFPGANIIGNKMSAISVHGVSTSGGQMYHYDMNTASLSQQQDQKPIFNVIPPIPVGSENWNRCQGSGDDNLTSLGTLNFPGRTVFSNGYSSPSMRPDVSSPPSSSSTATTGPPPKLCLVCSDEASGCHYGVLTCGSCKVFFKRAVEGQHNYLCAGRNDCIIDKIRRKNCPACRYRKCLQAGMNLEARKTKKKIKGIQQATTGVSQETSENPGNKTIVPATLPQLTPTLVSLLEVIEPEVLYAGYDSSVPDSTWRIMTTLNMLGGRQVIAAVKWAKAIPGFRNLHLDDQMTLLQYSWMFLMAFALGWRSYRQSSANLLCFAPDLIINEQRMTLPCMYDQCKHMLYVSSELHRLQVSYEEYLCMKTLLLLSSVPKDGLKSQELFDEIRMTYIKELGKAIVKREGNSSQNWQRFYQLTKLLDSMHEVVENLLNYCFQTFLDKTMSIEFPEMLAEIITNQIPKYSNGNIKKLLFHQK

CSc1ccc(Oc2ccc(S(N)(=O)=O)cc2CN(C)C)cc1C
active: [3] 29.8 µM
not listed: [15] | [16] | [17]
inactive: all other assays above

Oc1ccccc1O
active: [3] 27.5 µM | [6] 35.7 µM
inactive: [1] | [2] | [4] | [7] | [15] | [12] | [13] | [14]

CCCCC(CC)CO (stereo not drawn)
not listed: [5] | [7] | [8] | [10] | [12] | [15]
inactive: all other assays above

CC(=O)O[C@]1(C(C)=O)CC[C@H]2[C@@H]3C=C(Cl)C4=CC(=O)[C@@H]5C[C@@H]5[C@]4(C)[C@H]3CC[C@@]21C
active: [1] 47.7 µM | [3] 24.1 µM | [6] 45.5 µM and 51.8 µM and 43 µM | [13] 50.8 µM | [14] 26.8 µM
inactive: [1] | [2] | [3] | [6] | [7] | [8] | [10] | [11] | [16] | [17] | [12] | [13] | [14]
